# A selection: hits, their analogues and other compounds. The true share with any hit is near 12%.
# ROMK primary: human ROMK K+ channel modulation, primary screen; P48048; Tet-inducible ROMK, thallium flux fluorescence; actives lie on both sides; B-score at 10 µM; actives 2% (n = 130,000); AID 1918;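 active = signal ratio slope over the read window, or its plate-corrected B-score, at least 3 SD from the plate mean, either direction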;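 also: B-score of the F/F0 ratio slope over 7 to 12 s after thallium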
# Target sequence (P48048 whole entry, looked up): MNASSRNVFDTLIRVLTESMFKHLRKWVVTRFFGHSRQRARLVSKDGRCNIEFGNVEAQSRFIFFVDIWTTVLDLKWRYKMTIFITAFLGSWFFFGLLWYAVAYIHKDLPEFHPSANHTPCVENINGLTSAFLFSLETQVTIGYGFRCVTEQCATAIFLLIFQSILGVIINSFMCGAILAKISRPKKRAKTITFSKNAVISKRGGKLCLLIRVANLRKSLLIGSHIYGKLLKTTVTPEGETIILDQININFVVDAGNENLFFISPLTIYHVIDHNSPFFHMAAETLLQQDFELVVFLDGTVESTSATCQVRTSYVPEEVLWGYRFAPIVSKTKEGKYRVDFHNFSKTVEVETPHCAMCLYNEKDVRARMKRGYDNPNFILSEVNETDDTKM
# Lmaj promast: inhibitors of Leishmania major promastigote growth; Leishmania major promastigotes, resazurin fluorescence viability; inhibition, % at 10 µM; actives 9% (n = 200,000); AID 1063; in the data active = inhibition above about 50%;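 also: promastigotes grown with compound for 44 hours at 28 °C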
# KCC2 mod: modulates chloride dependent transport by human KCC2 | KCC2 cells, thallium flux FluoZin-2 fluorescence | B-score of Tl+ flux slope (higher = more flux/activation; lower = inhibition) at 10 µM | actives 2.2% (n = 190,000) | AID 1456;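 active = thallium flux slope and its plate-corrected score both differing from the plate sample mean at a set confidence after two filtering rounds, in either direction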;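 also: slope of fluorescence scaled to starting intensity during 10 to 20 s after thallium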
# WT yeast gro inh: growth inhibition of WT yeast, mitochondrial fusion screen; mitochondrial fusion phenotypic screen, WT strain; inhibition, % at 10 µM; actives 2.1% (n = 190,000); in the data active = inhibition above about 58%; tested in S. cerevisiae
# Ins promoter up: MIN6 insulin promoter up-regulation. actives 0.3% (n = 190,000). MIN6 insulin promoter-GFP reporter, high-content imaging; stronger effect = higher value. z-score at 5 µM;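 active = z-score above 3 at 5 µM with at least 500 cells counted in the well; inconclusive = wells under 500 cells, flagged as cytotoxic or low count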
# Insulin prom inh: TRM-6 insulin promoter activity inhibition. TRM-6 cells (human fetal islet line), insulin promoter-eGFP reporter, imaging; reporter expression induced with tamoxifen. inhibition, % at 2 µM. actives 0.9% (n = 130,000). AID 1273;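 active = inhibition above the mean plus 3 SD, with well images judged a real hit on visual review, cut at about 60% in these data, passing the limit was not always enough; inconclusive = inhibition over the cutoff but images rejected on review; inactive = inhibition not above the cutoff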
# * marks the source's active call; other numbers are inactive results; u = inconclusive; x = not tested or not shown.
SMILES,ROMK primary,Lmaj promast,KCC2 mod,WT yeast gro inh,Ins promoter up,Insulin prom inh
O=C1C=C(Nc2ccccc2)C(=O)c2ccccc21,0.63,100*,-1.9,64*,1.3,x
O=C(CSc1ccccc1)N1CCN(C(=O)c2ccco2)CC1,0.82,-9,-1.4,-4,0.25,x
Cc1cc(C=O)c(C)n1-c1cc(C(F)(F)F)ccc1N1CCOCC1,0.092,94*,-1.2,9,-0.79,20
C=CCN(CC=C)C(=S)NC(=O)c1ccc(C)c(Br)c1,x,18,45*,51,-0.4,48
CC(C)c1cccc(C(C)C)c1NC(=O)c1ccc(OCC(=O)NCc2ccccc2)cc1,x,30,1,0,-0.4,14
COc1ccc(C(=O)Nc2ccc(C)cc2C(=O)c2ccccc2)cc1,x,99*,-0.14,22,-0.51,x
CCc1c(O)nc2sc3ccccc3n2c1=O,x,-4,x,-38,-1,x
Cc1nc2ccccc2n1S(=O)(=O)N(C)C,x,-2,-0.26,-4,-0.15,55
COc1ccc(NC(=O)C(=O)NNC(=O)c2cccs2)cc1,x,-4,12*,4,x,x
Cc1ccccc1NC(=S)N1CCN(Cc2ccccc2)CC1,0.29,-3,-0.31,18,-0.06,10
CCCCNC(=O)C1CCCN(S(=O)(=O)c2c(C)noc2/C=C/c2cccs2)C1 (centres undefined),-0.077,x,-0.072,x,-0.57,x
COc1ccc(N2CC(C(=O)Nc3cccc(C)n3)CC2=O)cc1 (centres undefined),0.022,-4,0.0054,-3,x,-14
S=c1nc(-c2ccccc2)[nH]c2ccccc12,7.3*,2,40*,5,-0.45,x
OCCN(Cc1ccccc1)C(=S)NC1CCCCC1,0.37,-4,-0.19,5,0.4,-33
COc1ccc(C)cc1S(=O)(=O)NC1CCCC1,x,-3,1,-6,x,-31
O=C(NC1CC1)C1C2C3C4CC5C3C5C4C12 (centres undefined),0.37,-3,-0.39,2,0.28,x
CCN(CC(O)COc1ccc(OCC(O)CN(CC)C2CCCCC2)cc1)C1CCCCC1 (centres undefined),-0.76,100*,0.51,1,x,19
O=C(N/N=C\c1cc(Br)c(Br)o1)c1cncc(Br)c1,x,-3,16*,4,0.32,39
CC(=O)N1N=C(c2ccccc2O)OC1(C)CC(=O)Nc1ccccc1 (centres undefined),x,60*,-1.1,-17,1.1,0
Cc1cccc(Nc2ncccc2C(=O)NCc2cccs2)c1C,x,79*,0.34,46,-0.4,-10
C/C(=C\C(=O)c1ccc(Cl)cc1)NCc1ccc2c(c1)OCO2,x,-4,-1.5,0,-0.4,-13
CCCC(C)C(=O)Nc1nc(C)c(-c2csc(Nc3ccccc3OC)n2)s1 (centres undefined),x,96*,0.96,2,-2.4,0
O=C(c1ccccc1)N1CC(COc2ccccc2)OC(c2cccnc2)O1 (centres undefined),-0.0079,54*,x,1,0.83,6
CC1=Nn2c(nnc2-c2ccccc2Cl)SC1,x,-2,1.1,7,-0.43,88*
COP(=O)(OC)c1nc(-c2cccc3ccccc23)oc1NCCc1ccccc1,x,71*,-0.42,2,0.32,-32
SMILES,ROMK primary,Lmaj promast,KCC2 mod,WT yeast gro inh,Ins promoter up,Insulin prom inh
O=C(NC(=S)NCCc1ccc(Cl)cc1)c1ccco1,0.34,-6,x,5,0.23,-77
COc1ccc(Nc2oc(COc3ccc(Cl)cc3)nc2C#N)cc1,x,25,x,-15,-0.43,14
COc1cccc2c1OCC(CN1CCN(CCC(C)C)C(CCO)C1)=C2 (centres undefined),-0.94,70*,-0.0051,4,0.07,x
O=S(=O)(c1ccc2ccccc2c1)N1CCCCCC1,-0.58,-6,0.15,-8,-1.9,33
COc1ccc(S(=O)(=O)N2CCCCCC2)cc1NC(=O)c1c2c(nc3ccccc13)CCN(Cc1ccccc1)C2,-1.6,54*,-1.5,-9,x,-46
O=S(=O)(c1cccc2nsnc12)N1CCN(c2ccccc2F)CC1,0.93,-9,0.091,42,-0.66,x
CCOc1cc(C(=O)N2CCN(C/C=C/c3ccccc3)CC2)cc(OCC)c1OCC,-0.095,66*,-0.86,12,-1.2,17
O=C(NCc1ccc(Cl)cc1)c1ccccc1Oc1ccccc1,-0.41,5,1,61*,0.17,-54
Cn1c(=O)[nH]c(=O)c2c1nc(N1CCCCC1)n2CC(O)CN1CCCCC1 (centres undefined),x,16,-0.12,20,-0.58,0
COc1ccc(C(=O)CSc2nnc(CNC(=O)c3ccco3)n2C)cc1,-0.014,-1,-0.028,4,0.65,x
CC(C)c1ccc(/C=N/NC(=O)c2nnn(-c3nonc3N)c2CSC2=NCCS2)cc1,-0.018,97*,-0.54,46,-0.18,26
COc1ccc(C2c3[nH]c4ccccc4c3CCN2Cc2cccn2-c2ncccn2)cc1C (centres undefined),-0.67,71*,0.29,52,x,x
COc1ccc(-c2cn3cccnc3n2)cc1NC(=O)c1cccs1,x,97*,0.59,12,-0.63,x
CC(O)Cc1cn(CC(=O)N2CCN(C(=O)OC(C)(C)C)CC2)nn1 (centres undefined),x,-1,0.26,0,1,x
Cc1ccc(S(=O)(=O)Nc2ccccc2CNc2ncc(Br)cc2Br)cc1,x,100*,0.35,17,-0.38,-26
CCOC(=O)CCC(NC(=O)CCCC(=O)NC(CCC(=O)OCC)C(=O)OCC)C(=O)OCC (centres undefined),x,-4,0.33,-13,1.4,-14
COc1ccc(CC2(CO)CCN(Cc3ccc4nsnc4c3)CC2)cc1,x,88*,0.0026,6,-0.33,x
CC1CCCN(C/C(O)=C(\C#N)c2nc3ccccc3[nH]2)C1 (centres undefined),x,0,-0.49,2,0.78,-293
CSc1cccc(NC(=O)COc2ccccc2C)c1,-0.14,0,-1.2,-2,-0.16,x
Cc1nc([N+](=O)[O-])c(Br)n1CC(=O)c1cccc([N+](=O)[O-])c1,-2.9,86*,-0.43,-12,x,56
Cc1cc(S(=O)(=O)NC2CCCCC2)ccc1OCC(=O)N1CCOCC1,0.1,-9,x,5,x,-62
COCCn1nnnc1SCC(=O)c1ccc(F)cc1,x,-12,0.79,-11,x,49
COc1ccc(Oc2ncccc2NC(=O)c2cccc(C)c2C)cc1,x,x,0.36,x,0.42,x
COC(=O)Cn1cnc2c1c(=O)n(C)c(=O)n2C,-0.0035,0,-0.0086,-2,x,-295
CCOc1ccc(C(NC(C)=O)c2ccc(OC)c(OC)c2)cc1 (centres undefined),-0.028,6,-1.7,5,-0.63,-57
